Only some compounds are listed: those with a hit (about 10% of all), similar ones and a draw of the others.
HPGD inh – inhibitors of human 15-hydroxyprostaglandin dehydrogenase (HPGD); AID 894; P15428; 150,000 tested, 4.3% active; Potency, µM, for inactives: top-dose activity change, negative = inhibition, most hits filed as inhibitors; purified HPGD, NADH fluorescence kinetic, PGE2 substrate; active = well fitted inhibition curve with a large enough effect, not every such curve was filed as active; inconclusive = small, poorly fitted or top-dose-only effect, or another doubt; inactive = no such curve, though single readings can be large or run the other way; note: potency is the fitted concentration of half-maximal effect
Target sequence (P15428 whole entry, looked up): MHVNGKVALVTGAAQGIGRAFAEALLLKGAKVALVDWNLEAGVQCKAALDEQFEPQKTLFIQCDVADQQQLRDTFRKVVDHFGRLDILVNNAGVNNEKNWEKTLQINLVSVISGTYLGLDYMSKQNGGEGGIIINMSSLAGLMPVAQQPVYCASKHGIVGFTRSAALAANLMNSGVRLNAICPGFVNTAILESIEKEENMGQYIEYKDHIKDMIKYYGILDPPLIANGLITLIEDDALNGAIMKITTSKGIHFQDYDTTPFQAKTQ
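NADH formation kinetics: reaction with 30 uM PGE2 and 1 mM NAD+ (final), 20 nM enzyme, Tris-HCl pH 8 with Tween 20, after 15 min compound preincubation at room temperature. Fluorescence change, last versus first of five reads.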
ALDH1A1 block – ALDH1A1 (human) enzyme inhibition; Purified ALDH1A1, NADH fluorescence, propionaldehyde substrate; Potency, µM (titrated, usually from 75.3 µM), for inactives: at the top dose activity, negative = inhibition, usual class: inhibitors; 220,000 tested, 7.3% active; active = well fitted inhibition curve with a large enough effect, not every such curve was filed as active; inconclusive = small, poorly fitted or top-dose-only effect, or another doubt; inactive = no such curve, though single readings can be large or run the other way;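 note: potency is the fitted concentration of half-maximal effect; plate controls were no enzyme wells and a reference inhibitor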
aGal spleen mod – inhibits or activates alpha-galactosidase in human spleen homogenate. P06280. human spleen homogenate, 4MU-alpha-Gal fluorescence, 40 min. Potency, µM (series often up to 80 µM), for the others: at the top dose activity change, negative = inhibition, most hits filed as inhibitors. 240,000 tested, 0.008% active;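 note: potency is the fitted concentration of half-maximal effect; 0% = enzyme with vehicle and -100% = no enzyme basal signal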
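Spleen homogenate 1 ug + cpd (titration) + 4-MU-alpha-D-galactopyranoside 1 mM; 37C 40 min; 50 mM citrate/phosphate pH 5.0, 0.01% Tween-20; stop pH 10; fluorescence 365/440; AC50 via Hill.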
12-hLO inh – 12-hLO (ALOX12) enzyme inhibition; purified 12-hLO, xylenol orange hydroperoxide absorbance; P18054; 150,000 tested, 0.12% active; Potency, µM (doses to about 57.1 µM), for inactives: top-dose activity change, negative = inhibition, actives largely listed as inhibitors; note: potency is the fitted concentration of half-maximal effect; nearly all actives have a fitted effect of over 55% in size
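Lipoxygenase turnover measured by absorbance at 573 and 405 nm after Fe-XO development. Human 12hLO 150 nM, arachidonate 40 uM, pH 7.0 Hepes buffer with detergent; 15 min compound preincubation, 30 min reaction.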
PNC inhibitor – inhibitors of perinucleolar compartment assembly | PC3M PTB-GFP, PNC prevalence imaging, 16 h; active compounds read low | activity change (PNC), negative = inhibition, % at 10 µM | 140,000 tested, 3.1% active | AID 2417;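 active = readout at or below -70, meaning at least 70% loss of cells showing the perinucleolar compartment, a nuclear body marking cancer cells; inconclusive = readout between -30 and a set limit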;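 note: plate controls were DMSO wells for no effect and camptothecin positive control wells for full effect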
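Compounds are pinned in duplicate onto adhered PC3M cells stably expressing GFP-tagged PTB and incubated 16 h at 37 C. Cells are then fixed, nuclei stained with Hoechst, and PNC-positive cells counted.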
GLA inh pH 4.5 – inhibitors of human alpha-galactosidase A at pH 4.5; activity change, negative = inhibition, % at 105 µM; purified enzyme, 4-MU-alpha-Gal fluorescence, pH 4.5; P06280; AID 1467; 230,000 tested, under 10 active;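 note: 0% = full activity with enzyme and -100% = basal without enzyme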
Target sequence (P06280 whole entry, looked up): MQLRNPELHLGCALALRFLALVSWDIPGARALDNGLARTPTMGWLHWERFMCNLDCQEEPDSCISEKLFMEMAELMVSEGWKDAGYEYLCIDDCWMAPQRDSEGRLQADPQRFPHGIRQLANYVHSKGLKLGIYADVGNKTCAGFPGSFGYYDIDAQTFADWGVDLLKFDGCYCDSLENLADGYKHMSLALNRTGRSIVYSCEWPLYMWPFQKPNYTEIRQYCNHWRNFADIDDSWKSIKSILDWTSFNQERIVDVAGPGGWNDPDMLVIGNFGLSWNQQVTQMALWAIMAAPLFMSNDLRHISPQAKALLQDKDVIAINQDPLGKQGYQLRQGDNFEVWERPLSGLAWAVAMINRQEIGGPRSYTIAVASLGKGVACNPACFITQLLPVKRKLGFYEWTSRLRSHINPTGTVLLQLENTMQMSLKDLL
* marks the source's active call; other numbers are inactive results; u = inconclusive; x = no result given; [ ] = dose if it differs, or a comment. Unless noted, calls come from the whole dose curve; as a rule, active = well fitted curve in the direction sought with a large enough effect; inconclusive = small, poorly fitted or top-dose-only effect, or another doubt; inactive = no such curve, though single readings can be large; an effect the other way counts as inactive or inconclusive. Unless noted, % is set by controls: 0 for no effect and ±100 for the full control effect.

SMILES | HPGD inh | ALDH1A1 block | aGal spleen mod | 12-hLO inh | PNC inhibitor | GLA inh pH 4.5
O=C(CSc1ccccn1)Nc1ccc(NC(=O)CSc2ccccn2)cc1 | x | -7% | 3% | x | x | 12
NCCSCCc1ccccc1 | -6% | 7%[13.5 µM] | x | -1%[11.4 µM] | x | x
N#CC1=C(N)SC(N)=C(C#N)C1c1ccc(C(F)(F)F)cc1 | -28% | 25µM* | 0% | -7% | -127* | -2
CS(=O)(=O)c1ccc(Cl)c(NC(=O)CCl)c1 | x | 3.2µM* | -4% | x | x | 2
c1ccc(N/N=C(\Cc2nc3ccccc3[nH]2)c2ccccc2)cc1 | u | 28µM* | 5% | -6% | 8 | -5
CC(=O)c1c(C)cc(C)c(CSc2nc(C)cc(=O)[nH]2)c1C | u | -15% | 5% | -8% | -112* | -16
COc1cc(NC(=O)Cn2c(=O)n(CC3CCCO3)c(=O)c3ccccc32)cc(OC)c1 (stereo not drawn) | x | u | 1% | x | x | -4
CCOC(=O)N1CCN(c2cc(=O)n(-c3ccccc3Cl)c(=O)[nH]2)CC1 | -5% | -3% | 4% | 4% | 34 | 0
N#Cc1ccc(CS(=O)(=O)c2nnnn2-c2ccccc2)cc1 | -5% | 0.79µM* | 5% | x | x | -3
Fc1ccc(NC(=S)Nc2ccc(Cl)cc2)cc1 | x | -7% | 3% | x | x | -1
O=C1C=C(c2ccccc2)C(=O)N1Nc1ccccc1 | u | 22µM* | 4% | u | -9 | 1
O=C1OCCC1Sc1nc2ccccc2c(=O)n1Cc1ccccc1 (stereo not drawn) | x | u | -3% | x | x | 2
Cc1ccc(-n2nc(-c3cccs3)cc2C(=O)NCC2CCCO2)c(C)c1 (stereo not drawn) | 1µM* | 20µM* | 1% | -6% | 18 | 5
CN1CCN(c2nc(-c3ccccc3C(F)(F)F)nc3ccccc23)CC1 | x | -6% | 0% | x | x | x
COC(=O)C1=C(C)N(CCc2c[nH]c3ccc(OC)cc23)C(=O)C1 | x | 18µM* | 0% | x | x | 2
CCOC(=O)c1cc(-c2ccc(C#N)cc2)nc2c1c(C)nn2CCC#N | u | u | 1% | 7% | -111* | 22
Cc1cc(C)c(S(=O)(=O)Nc2cccc(/C=C/C(=O)O)c2)c(C)c1 | -2% | 13% | 8% | 2% | u | -20
O=C1N=C(N2CCN(Cc3ccccc3)CC2)S/C1=C/c1cccs1 | x | x | -6% | x | x | -26
O=C(NNc1cc(Cl)ccc1Cl)c1cccs1 | x | 1.9µM* | 1% | x | x | 0
CCCc1nc2ccccc2n1CCOc1ccccc1 | u | -1% | 3% | -2% | 25 | -3
Cc1noc(C)c1-c1cncnc1NCCN1CCOCC1 | x | 1% | 4% | x | x | x
C=CCNC(=O)c1onc(CSc2cccc(OC)c2)c1C(=O)NCC=C | x | x | 4% | x | x | -2
O=c1[nH]c(C2CCCN(S(=O)(=O)c3ccccc3)C2)nc2c1nnn2Cc1ccccc1F (stereo not drawn) | 13µM* | u | 0% | 6% | -23 | -5
CC1CC(N(C(=O)c2ccccc2Cl)c2ccccc2)c2ccccc2N1 (stereo not drawn) | -6% | 12% | -4% | -5% | -3 | 1
COc1cccc(OCc2nnc(SCC(=O)NCc3ccco3)n2CCc2ccccc2)c1 | -23% | 22µM* | 6% | -13% | 42 | -8
SMILES | HPGD inh | ALDH1A1 block | aGal spleen mod | 12-hLO inh | PNC inhibitor | GLA inh pH 4.5
COc1cc(OC)c(OC)cc1/C=C1\CCC(C2CCCC2)C1=O (stereo not drawn) | x | 2µM* | -8% | x | x | -18
COC1=C2C[C@@H](C)C[C@H](OC)[C@H](O)[C@@H](C)/C=C(\C)[C@H](OC(N)=O)[C@@H](OC)/C=C\C=C(/C)C(=O)NC(=CC1=O)C2=O | x | x | 9% | x | x | x
N=C(c1cccc([N+](=O)[O-])c1)N1CCCCCC1 | x | 5% | -5% | x | x | -4
CC1=CSC2=NC(=O)/C(=C\c3cccn3-c3ccccc3)C(=N)N12 | -18% | 22µM* | 7% | -4% | 63 | 1
Cc1cc(C)cc(NS(=O)(=O)c2cc(C(=O)NCc3ccccn3)ccc2Cl)c1 | -1% | 9% | 3% | 4% | -5 | 3
COC(=O)C1NN=C(C(=O)c2ccccc2)C1c1ccccc1 (stereo not drawn) | -11% | u | -1% | -5% | 16 | 4
COc1ccc(OC)c(C(C)NC(=O)Nc2cccc(C(C)=O)c2)c1 (stereo not drawn) | x | 11µM* | -14% | x | x | 14
CC(C)NC(=O)CCS(=O)(=O)c1cccc2nonc12 | -5% | 25µM* | 3% | 0% | 13 | 10
CCOC(=O)CCCCC(=O)c1[nH]c(=O)[nH]c1CSCCO | -11% | -14% | -12% | 5% | -6 | 1
CCCCCn1c(CN2CCN(CCO)CC2)nc2c1c(=O)n(C)c(=O)n2C | 0% | u | 0% | 2% | 6 | 6
COc1ccc(S(=O)(=O)N2CCc3ccccc32)cc1C(=O)NCCc1ccccn1 | x | u | 8% | x | x | -2
Cc1nc2ccccn2c1C(=O)NC1CCCCC1 | u | u | -4% | -1% | -105* | 5
O=C(O)c1cnc(-c2ccccc2)nc1Sc1ccccc1 | 14µM* | -2% | 6% | 6% | 67 | 10
CC(C)NC(=O)CC(c1ccccc1)c1cc(Br)ccc1O (stereo not drawn) | 25µM* | 2% | 2% | -10% | u | -10
CCNc1ncc2nc(-c3cccc(C#N)c3)c(=O)n(C)c2n1 | u | u | u | -4% | x | x
CCN(CC)S(=O)(=O)c1ccc(Cl)c(NC(=O)c2ccc(C#N)cc2)c1 | 2% | u | 10% | -1% | -97* | -10
c1ccc(CNc2ncnc3ccc(-c4cccnc4)cc23)cc1 | x | u | 5% | x | x | x
CCOc1cc2c(cc1OCC)C(c1ccccc1OC)OC(=O)C2 (stereo not drawn) | -9% | 11µM* | 2% | -1% | 36 | -9
Cc1cc(=O)[nH]c(SCc2cccc(Br)c2)n1 | 14µM* | -8% | 4% | -9% | 12 | 4
CNc1ccc([N+](=O)[O-])cc1-c1nc2ccccc2[nH]c1=O | x | 8% | -7% | x | x | u
COc1cccc2c1C(=O)c1c(O)c3c(c(O)c1C2=O)C[C@@](O)(C(=O)CO)C[C@@H]3OC1C[C@@H](N)[C@H](O)[C@H](C)O1 (stereo partly drawn) | -6% | -12% | -13% | 4%[0.00818 µM] | x | -18
